Source: PubChem BioAssay AID1851 (National Center for Advancing Translational Sciences (NCATS), 2009)
Screen size: about 16,000 compounds; about 5,800 (36%) were called active. Another 23% or so got no clear call; they are omitted. Calls come from the whole dose curve; as a rule, active = well fitted curve in the direction sought with a large enough effect; inconclusive = small, poorly fitted or top-dose-only effect, or effect the other way; inactive = no such curve, though single readings can be large or run the other way. Some of the results follow.

molecular target: Cytochrome P450 2C19 (Homo sapiens) (UniProt P33261); experiment: Cytochrome panel assay with activity outcomes; details: recombinant CYP, pro-luciferin dealkylation, luminescence, p450-cyp2c19; series mostly up to 57.1 µM; activity, negative = inhibition: at the top concentration
% is set by controls: 0 for no effect and ±100 for the full control effect.

Sequence of Cytochrome P450 2C19 (Homo sapiens) (P33261 whole entry, looked up): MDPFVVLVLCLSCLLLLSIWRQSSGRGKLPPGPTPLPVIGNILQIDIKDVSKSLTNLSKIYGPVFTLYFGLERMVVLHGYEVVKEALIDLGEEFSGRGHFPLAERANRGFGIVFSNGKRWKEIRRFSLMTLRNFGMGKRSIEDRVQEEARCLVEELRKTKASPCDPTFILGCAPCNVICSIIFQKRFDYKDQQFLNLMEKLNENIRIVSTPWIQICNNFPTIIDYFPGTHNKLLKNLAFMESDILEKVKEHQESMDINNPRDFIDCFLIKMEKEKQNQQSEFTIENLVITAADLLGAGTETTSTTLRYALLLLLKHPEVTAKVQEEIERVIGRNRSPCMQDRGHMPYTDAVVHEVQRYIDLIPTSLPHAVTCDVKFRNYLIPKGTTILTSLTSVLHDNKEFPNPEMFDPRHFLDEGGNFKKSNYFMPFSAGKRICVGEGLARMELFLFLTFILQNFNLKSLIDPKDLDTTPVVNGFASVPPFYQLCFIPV

Row | Structure (SMILES) | activity, negative = inhibition | AC50
1 | O=c1sc2ccccc2n1CCCOc1ccccc1 |  | 1.12 µM (active)
2 | CC(=O)N1CCC2(CCCN(Cc3ccccc3)C2)CC1 | -2.53% (inactive) | 
3 | CCOC(=O)c1c(NC(=O)c2c(Br)cnn2C)c(C#N)nn1-c1ccccc1 |  | 11.2 µM (active)
4 | Cn1c(=O)c(CCc2ccccc2)nc2cnc(Oc3ccccc3)nc21 |  | 25.1 µM (active)
5 | CCNc1ncc2nc(-c3ccccc3)c(=O)n(Cc3ccc(F)cc3)c2n1 | -39% (inactive) | 
6 | Cc1ccc(C2/C(=C(/O)c3ccc(Cl)cc3)C(=O)C(=O)N2CC2CCCO2)o1 (stereo unspecified) | -16.5% (inactive) | 
7 | C=CCOc1cccc(CNn2cn[nH]c2=S)c1 |  | 7.94 µM (active)
8 | O=[N+]([O-])c1cccc(/C=N/Nc2cc(Cl)nc(-c3ccccc3)n2)c1 |  | 2 µM (active)
9 | c1cncc(-c2cc(NCc3cccs3)ncn2)c1 | -32.9% (inactive) | 
10 | CC(C)(CO[C@H]1C[C@H]2CC[C@@]1(C)C2(C)C)[N+](=O)[O-] | 12.6% [at 11.4 µM] (inactive) | 
11 | Cn1cc(C(=O)OCC2CCN(CCNS(C)(=O)=O)CC2)c2ccccc21 | -2.19% (inactive) | 
12 | FC(F)(F)c1cccc(NC(=S)Nc2ccc(Cl)cc2Cl)c1 |  | 0.282 µM (active)
13 | COc1ccccc1CCn1c(=O)c(-c2cccc(Cl)c2)nc2cncnc21 |  | 0.251 µM (active)
14 | O=C(Nc1cccc(-c2nc3ccccc3s2)c1)c1ccc2c(c1)OCO2 |  | 7.08 µM (active)
15 | CCOc1nc(NCCN2CCOCC2)nc(Nc2ccc(C)cc2)n1 |  | inactive
16 | CC(C)NC(=O)c1ccc2c(=O)n(Cc3ccco3)c(=S)[nH]c2c1 | -20.7% (inactive) | 
17 | COCC(=O)N1CCC2(CC1)CCN(C(c1ccccc1)c1ccccc1)CC2 | 7.45% (inactive) | 
18 | Cc1cc(NS(=O)(=O)c2ccc(NC(=O)CN3C(=O)c4ccccc4C3=O)cc2)nc(C)n1 | -23.3% (inactive) | 
19 | COCCNc1ncnc2ccc(-c3cccc(NS(C)(=O)=O)c3)cc12 | -14.8% (inactive) | 
20 | CCCC[C@@H]1C[C@H]1C(NC(=O)Cc1ccccc1)c1ccc(-c2ccccc2)cc1 (stereo partly specified) | 0.313% (inactive) | 
21 | Cc1cnn(-c2cc(N/N=C/c3ccccc3F)ncn2)c1 | -20.9% (inactive) | 
22 | CCCNC(=O)N1CCC(C(=O)c2ccc(F)cc2)CC1 |  | 17.8 µM (active)
23 | Cn1c(=O)c2[nH]c(COCc3nc4c([nH]3)c(=O)n(C)c(=O)n4C)nc2n(C)c1=O | 25.6% [at 11.4 µM] (inactive) | 
24 | CCc1c(O)c2c(c(O)c1C(C)=O)C(=O)c1c(cc(O)c(C(=O)O)c1C(=O)O)C2=O | -9.38% [at 11.4 µM] (inactive) | 
25 | CC(C)NC(=O)N1CC2(CCN(C(=O)c3ccncc3)CC2)C1 | -30.2% (inactive) | 
26 | COc1cc2c(C(=O)NCc3ccc(C)o3)cn(CC(C)C)c(=O)c2cc1OC |  | 35.5 µM (active)
